Shown are actives, neighbours in structure and some others; about 5.4% of the full set was active somewhere.
Six1-Eya2 blk – Six1/Eya2 interaction inhibition. actives 0.56% (n = 360,000). activity change, % (concentration not given with the values). Q15475+O00167. AlphaScreen GST-Six1/His-Eya2 binding, biochemical; hits give low values. AID 651725; in the data active = activity change below about -65%; inconclusive = mostly about -30% to -63%; note: % is set by controls: 0 for no effect and ±100 for the full control effect
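GST-Six1 + His-Eya2 (5X stock: 250/500 nM); Tris pH 8.0, 300 mM NaCl, 0.05% BSA, 0.02% Tween 20; GSH donor/Ni acceptor beads; 1 h 37 °C dark; AlphaScreen readout.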
Gal4-VP16 FLuc – inhibits Gal4-VP16 luciferase reporter, ROR gamma counter-screen; Drosophila S2 Gal4-VP16 UAS-luciferase, luminescence, 20 h; Potency, µM (doses to about 53.6 µM), for the others: at the highest dose activity, negative = inhibition, usual class: inhibitors; actives 3.5% (n = 310,000);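 note: Gal4-VP16 expression switched on by copper sulfate through the metallothionein promoter; potency is the fitted concentration of half-maximal effect; % is set by controls: 0 for no effect and ±100 for the full control effect; nearly all actives have a fitted effect of over 50% in size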
RORgamma inh – inhibitors of mouse ROR gamma transcriptional activity. actives 5.4% (n = 310,000). AID 2551. Drosophila S2 Gal4-RORgamma UAS-luciferase reporter, 20 h. Potency, µM (top dose mostly 53.6 µM), without a hit: at the highest dose activity change, negative = inhibition, most hits filed as inhibitors. P51450; note: potency is the fitted concentration of half-maximal effect; % is set by controls: 0 for no effect and ±100 for the full control effect; nearly all actives have a fitted effect of over 60% in size
Target sequence (P51450 whole entry, looked up, the tested form may be a part): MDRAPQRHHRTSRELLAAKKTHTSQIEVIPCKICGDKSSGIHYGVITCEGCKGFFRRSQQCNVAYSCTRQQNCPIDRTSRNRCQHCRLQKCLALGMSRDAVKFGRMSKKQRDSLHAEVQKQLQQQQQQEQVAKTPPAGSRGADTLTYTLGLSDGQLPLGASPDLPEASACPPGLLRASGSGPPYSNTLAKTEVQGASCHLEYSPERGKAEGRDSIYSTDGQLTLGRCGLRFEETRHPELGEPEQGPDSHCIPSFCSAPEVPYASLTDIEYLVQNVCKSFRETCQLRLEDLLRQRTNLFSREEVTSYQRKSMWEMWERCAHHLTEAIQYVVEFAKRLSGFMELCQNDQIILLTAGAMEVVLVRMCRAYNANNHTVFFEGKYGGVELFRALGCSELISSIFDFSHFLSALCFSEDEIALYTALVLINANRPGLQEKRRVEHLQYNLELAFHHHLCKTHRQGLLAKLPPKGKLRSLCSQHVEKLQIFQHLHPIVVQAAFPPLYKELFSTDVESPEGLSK
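Stably transfected Drosophila Schneider cells are the test system, with ROR gamma fused to Gal4 and luciferase under UAS control; luminescence is read after 20 hr of 700 uM copper sulfate induction at ambient temperature.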
CtBP-E1A blk – inhibitors of CtBP/E1A interaction; actives 0.49% (n = 340,000); AlphaScreen GST-E1A/His-CtBP binding, 1536-well; hits give low values; activity change, % (concentration not given with the values); in the data active = activity change below about -65%; inconclusive = mostly about -30% to -63%; note: % is set by controls: 0 for no effect and ±100 for the full control effect
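Steps: dispense buffer (Tris pH 8.0, NaCl 300 mM, TCEP 1 mM, BSA, Tween 20); add 5X protein mix (GST-E1A, His-CtBP, 125 nM each); pin 23 nL compound; 2 h at 37 °C, dark; add 5X beads (50 ug/mL); 1 h; read.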
p53 reactivation – re-activators of mutant p53 | actives 0.063% (n = 320,000) | AID 504706 | H1299 p53-A138V BP100-luciferase reporter, luminescence, 24 h | Potency, µM (highest dose often 92.2 µM), for inactives: at the top dose activity change, positive = activation, usual class: activators; note: potency is the fitted concentration of half-maximal effect; % of control where 0% means no effect; nearly all actives have a fitted effect of over 45% in size
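H1299 (p53-null), stable ts p53-A138V + BP100-Luc; 1000 cells/well, Opti-MEM/10% FBS; cpd 4 pt, 1:5; 24 h, 37 deg C, 5% CO2; detection reagent 10 min RT; luminescence.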
An asterisk follows results filed as active; ? = inconclusive; . = no result shown; [ ] = another dose, or the depositor's remark. Unless noted, calls come from the whole dose curve; as a rule, active = well fitted curve in the direction sought with a large enough effect; inconclusive = small, poorly fitted or top-dose-only effect, or another doubt; inactive = no such curve, though single readings can be large; an effect the other way counts as inactive or inconclusive.

SMILES | Six1-Eya2 blk | Gal4-VP16 FLuc | RORgamma inh | CtBP-E1A blk | p53 reactivation
COc1cc(C(=O)Oc2ccccc2/C=N/NC(=O)c2ccc(Cl)cc2Cl)cc(OC)c1OC | -24.2 | 11.2µM* | 7.08µM* | ? | ?
F[B-](F)(F)c1cc2ccccc2s1 | 9.7 | . | . | 1.1 | .
Cc1ccc(OCCCOc2cccc3cccnc23)cc1C | -3.1 | ? | 14.1µM* | 3.5 | 22.7%
COc1ccc(CC(=O)Nc2cccc(S(=O)(=O)N3CCCCCC3)c2)cc1OC | -10.3 | 11.2µM* | -25.0% | -1.5 | -4.1%
CCn1c2ccccc2c2nc3cc(S(=O)(=O)N4CCOCC4)ccc3nc21 | ? | -28.5% | 7.8% | ? | 5.8%
O=C(CN1CCCc2ccccc21)N/N=C/c1c(O)ccc2ccccc12 | ? | 0.794µM* | 1.26µM* | ? | ?
CCc1ccccc1N(C(=O)CCC(=O)Nc1cc(C)on1)C(C(=O)NC1CCCC1)c1ccco1 (configuration not stated) | -0.8 | 9.4% | ? | -1.3 | 0.6%
CC(=O)c1cccc(NC(=O)c2nc(-c3ccccc3)oc2C)c1 | -1.7 | 0.2% | 4.1% | 0.6 | 0.2%
COC(=O)NC(c1cccc(F)c1)C(C(C)=O)C(=O)OC (configuration not stated) | . | -7.3%[10 µM] | -4.9%[10 µM] | . | .
CCN(CC)c1ccc(NC(=S)NC(=O)C2CCC2)cc1 | ? | 6.31µM* | 1.78µM* | ? | 6.0%
Cc1c(C(=O)Nc2ccccc2)cnn1-c1ccccc1 | 11.4 | . | . | 9.1 | .
O=[N+]([O-])c1ccc(Nc2nc(N/N=C\c3ccc4c(c3)OCO4)nc(N3CCCCC3)n2)cc1 | -13.0 | ? | 4.47µM* | -11.0 | -1.1%
CN(Cc1ccccn1)C(=O)C1CCC(=O)N(CCc2ccc(Cl)cc2)C1 (configuration not stated) | 0.0 | -2.0% | 0.2% | 7.7 | -0.5%
CCOC(=O)N1CCC(N2CCCC(C(=O)c3ccc4cc(OC)ccc4c3)C2)CC1 (configuration not stated) | -12.3 | -2.5% | 31.1% | -17.2 | -4.6%
CCOc1ccc(C(Nc2cccnc2)c2cc(Cl)c3cccnc3c2O)cc1 (configuration not stated) | ? | ? | 5.62µM* | -68.1* | -11.2%
COc1ccc(Cl)cc1NC(=S)Nc1ccccc1F | 4.0 | ? | ? | 0.5 | -3.6%
CCOC(=O)C1=NN(C(=O)c2cccc(Br)c2)C(O)(C(C)(C)C)C1 (configuration not stated) | . | ? | 14.1µM* | . | 0.2%
Oc1ccccc1CNc1cnc2ccccc2c1 | -1.5 | ? | ? | -27.9 | ?
CN(C(=O)c1ccc(S(=O)(=O)N2CCOCC2)cc1)C1CCS(=O)(=O)C1 (configuration not stated) | 1.6 | . | . | 6.7 | 3.1%
CCN(CC)CCNC(=S)N1CCn2c(nc3ccccc32)C1 | 19.4 | ? | 3.3% | 10.4 | -7.5%
Cc1ccc(-c2noc(CCCC(=O)Nc3cccnc3)n2)cc1 | 3.6 | 3.16µM* | 0.562µM* | 3.3 | 2.4%
CC1(C)CC(CC(=O)Nc2ccccc2[N+](=O)[O-])C(=O)O1 (configuration not stated) | 3.9 | -5.1% | 6.6% | 5.2 | -5.5%
CC(=O)Nc1ccc(C(=O)N/N=C/c2ccccc2OCc2ccccc2)cc1 | -5.9 | -5.1% | 33.7% | -2.2 | -2.0%
COc1ccc(C(=O)Nc2ccccc2C(=O)NCC2CCCO2)cc1 (configuration not stated) | 2.3 | -4.9% | 15.6% | 14.0 | -0.7%
COc1ccc(Cn2c(=O)[nH]c3cc(OC)c(OC)cc3c2=O)cc1 | -1.2 | -4.0% | -0.3% | . | -0.9%
SMILES | Six1-Eya2 blk | Gal4-VP16 FLuc | RORgamma inh | CtBP-E1A blk | p53 reactivation
Cc1onc(-c2ccccc2)c1C(=O)OCC(=O)N1CCCCC1 | 12.3 | . | . | -3.4 | .
NS(=O)(=O)c1ccc(Nc2nc(-c3ccc(O)cc3O)cs2)cc1 | -66.6* | 19.6% | 18.2% | -79.7* | -0.9%
CC(C)(C)C(=O)Nc1ccc(C(=O)Nc2cccc(Oc3ccc(C(=O)O)c(C(=O)O)c3)c2)cc1 | 0.6 | 11.2µM* | ? | . | 0.9%
S=C(Nc1cccc(Cl)c1)Nc1cccc2cnccc12 | -4.8 | -28.5% | 30.7% | -0.2 | 16.7%
COc1ccc(CC(=O)Nc2ccc(C(=O)Nc3nccs3)cc2)cc1OC | -81.3* | 11.6% | ? | -74.4* | 1.9%
CCC(=O)NC(=S)Nc1ccc(NC(=S)NC(=O)c2ccc(C)cc2)cc1 | 6.5 | 1.9% | ? | 8.9 | 2.5%
CC(C)C1COc2cc3oc(=O)ccc3cc2O1 (configuration not stated) | . | -15.2% | 2.0% | . | .
COc1ccc(-c2csc(Nc3cccc(C)n3)n2)cc1 | 4.7 | ? | ? | -2.9 | 20.9%
c1csc(CCNc2ncnc3sc4c(c23)CCC4)c1 | 0.7 | 11.2µM* | -42.6% | 4.4 | -1.2%
CN(CCNC(=O)c1cc2c(=O)n(C)c3ccccc3c2n1C)Cc1ccccc1 | -17.2 | ? | 11.2µM* | -10.5 | 2.8%
CS(=O)(=O)c1ccc(Sc2nc3ccccc3s2)c([N+](=O)[O-])c1 | -1.1 | 10µM* | 11.2µM* | -6.9 | -33.3%
NC(=O)NC(=O)CC1S/C(=N/N=C2/NC(=O)CS2)NC1=O (configuration not stated) | -78.4* | 0.5% | -29.3% | ? | 1.1%
Cc1cccc(C(=O)NC(=S)NNC(=O)Cc2ccccc2)c1 | 20.0 | -14.5% | 10µM* | -4.6 | 6.3%
Cc1cc(NC(=S)NC(=O)C2CC2)ccc1Br | -2.7 | 2.51µM* | 2.51µM* | 3.6 | ?
Cc1ccccc1OCc1nc2ccccc2c(=O)n1/N=C/c1c[nH]c2ccccc12 | -1.9 | -19.0% | ? | 5.0 | -4.0%
CC(C)(C)N/N=C/c1cc(Cl)cc([N+](=O)[O-])c1O | -1.0 | 2.3% | -10.1% | -12.9 | -1.4%
Cc1ccc(C)c(N2C(=N)S/C(=C\c3ccc(-c4ccccc4C(=O)O)o3)C2=O)c1 | -72.3* | -0.2% | 18.3% | ? | 0.9%
COc1ccccc1/C=N/NC(=O)c1ccc(-c2ccccc2)cc1 | -1.4 | ? | 11.2µM* | 2.7 | 25.5%
Cc1cc(OCc2n[nH]c(=S)n2-c2ccccc2)ccc1Cl | -2.6 | 3.55µM* | 2.51µM* | 9.5 | -4.9%
O=C(CSc1nccn1-c1ccccc1)NCc1ccc(F)cc1 | -1.4 | -8.8% | -9.5% | -1.1 | -2.2%
c1ccc(Nc2nc(-c3cccs3)cs2)nc1 | -10.4 | ? | ? | 0.1 | ?
Oc1cccc2c(NC(=S)Nc3ccc(OC(F)F)cc3)cccc12 | -10.7 | 11.2µM* | ? | -20.3 | ?
O=C(NC(=S)Nc1ccc2oc(=O)ccc2c1)c1cccc(Cl)c1 | -9.2 | -10.2% | 2.82µM* | -0.2 | 8.8%
Fc1ccc2c(c1)C(c1ccncc1)=NNC(c1ccc(Cl)cc1)=N2 | -1.8 | ? | ? | -3.2 | -1.4%
COc1ccc(Cc2nnc(NC(=O)CSc3ccc(C)cc3)s2)cc1OC | -3.4 | ? | 11.2µM* | 7.0 | -3.1%
O=C(NC(=S)N1CCOCC1)c1cn(-c2ccccc2)nc1-c1ccc(F)cc1 | 16.7 | . | . | 14.3 | -13.8%
COc1cccc(NC(=O)NC2CCN(Cc3nnnn3Cc3ccc4c(c3)OCO4)CC2)c1 | -4.4 | 4.8% | 5.6% | . | -8.4%
Cc1ccsc1/C=C1\Oc2cc(OCC(=O)c3ccccc3)ccc2C1=O | -4.5 | ? | 15.8µM* | -1.7 | 14.2%

Assay outcomes from PubChem.
